# Test results published in ChEMBL document CHEMBL3988442, “University of Dundee, Small-Polar-MMV Screening Library” (2021).
# For some of these results: Entries with a potency or affinity are not part of this list.
# How the values were obtained:
# Set-up in all cases: scale not given: direction of the effect not stated beside the values
# [1] = target: Protein translocase subunit SecA (Escherichia coli (strain K12)) (UniProt P10408); experiment: Assay to Identify E. coli SecA ATPase Inhibitors; assay type: functional; settings: 30 µM
# Protein translocase subunit SecA (Escherichia coli (strain K12)), sequence (P10408 whole entry): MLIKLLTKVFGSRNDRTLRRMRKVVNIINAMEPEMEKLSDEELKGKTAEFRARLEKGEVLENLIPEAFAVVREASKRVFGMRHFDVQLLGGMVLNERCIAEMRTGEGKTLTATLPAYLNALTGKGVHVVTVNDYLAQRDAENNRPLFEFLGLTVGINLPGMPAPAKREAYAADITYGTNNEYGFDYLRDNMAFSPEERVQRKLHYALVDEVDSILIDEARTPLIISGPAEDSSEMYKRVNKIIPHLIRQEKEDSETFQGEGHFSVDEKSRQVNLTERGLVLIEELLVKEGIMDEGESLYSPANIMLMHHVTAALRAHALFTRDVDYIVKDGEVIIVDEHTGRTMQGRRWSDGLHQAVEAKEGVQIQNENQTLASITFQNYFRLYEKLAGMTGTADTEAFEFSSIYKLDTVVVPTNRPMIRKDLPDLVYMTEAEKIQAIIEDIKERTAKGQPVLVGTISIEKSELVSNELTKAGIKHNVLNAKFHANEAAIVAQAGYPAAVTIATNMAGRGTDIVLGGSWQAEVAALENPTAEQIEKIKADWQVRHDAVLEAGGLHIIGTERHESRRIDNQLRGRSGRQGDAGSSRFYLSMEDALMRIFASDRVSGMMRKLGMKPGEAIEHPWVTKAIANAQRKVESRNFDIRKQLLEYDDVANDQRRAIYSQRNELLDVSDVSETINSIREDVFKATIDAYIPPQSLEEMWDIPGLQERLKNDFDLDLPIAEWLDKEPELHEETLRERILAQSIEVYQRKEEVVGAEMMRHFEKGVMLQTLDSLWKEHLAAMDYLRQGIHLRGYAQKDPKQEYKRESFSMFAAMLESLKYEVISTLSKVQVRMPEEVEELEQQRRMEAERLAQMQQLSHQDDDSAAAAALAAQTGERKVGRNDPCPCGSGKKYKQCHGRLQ
# [2] = target: T1, Ubiquitin-activating enzyme e1, putative (Leishmania donovani (strain BPK282A1)) (UniProt E9BSI1); experiment: Leishmania donovani Ubiquitin Activating Enzyme (LdE1); assay type: functional; settings: 30 µM
# T1 sequence (whole entry): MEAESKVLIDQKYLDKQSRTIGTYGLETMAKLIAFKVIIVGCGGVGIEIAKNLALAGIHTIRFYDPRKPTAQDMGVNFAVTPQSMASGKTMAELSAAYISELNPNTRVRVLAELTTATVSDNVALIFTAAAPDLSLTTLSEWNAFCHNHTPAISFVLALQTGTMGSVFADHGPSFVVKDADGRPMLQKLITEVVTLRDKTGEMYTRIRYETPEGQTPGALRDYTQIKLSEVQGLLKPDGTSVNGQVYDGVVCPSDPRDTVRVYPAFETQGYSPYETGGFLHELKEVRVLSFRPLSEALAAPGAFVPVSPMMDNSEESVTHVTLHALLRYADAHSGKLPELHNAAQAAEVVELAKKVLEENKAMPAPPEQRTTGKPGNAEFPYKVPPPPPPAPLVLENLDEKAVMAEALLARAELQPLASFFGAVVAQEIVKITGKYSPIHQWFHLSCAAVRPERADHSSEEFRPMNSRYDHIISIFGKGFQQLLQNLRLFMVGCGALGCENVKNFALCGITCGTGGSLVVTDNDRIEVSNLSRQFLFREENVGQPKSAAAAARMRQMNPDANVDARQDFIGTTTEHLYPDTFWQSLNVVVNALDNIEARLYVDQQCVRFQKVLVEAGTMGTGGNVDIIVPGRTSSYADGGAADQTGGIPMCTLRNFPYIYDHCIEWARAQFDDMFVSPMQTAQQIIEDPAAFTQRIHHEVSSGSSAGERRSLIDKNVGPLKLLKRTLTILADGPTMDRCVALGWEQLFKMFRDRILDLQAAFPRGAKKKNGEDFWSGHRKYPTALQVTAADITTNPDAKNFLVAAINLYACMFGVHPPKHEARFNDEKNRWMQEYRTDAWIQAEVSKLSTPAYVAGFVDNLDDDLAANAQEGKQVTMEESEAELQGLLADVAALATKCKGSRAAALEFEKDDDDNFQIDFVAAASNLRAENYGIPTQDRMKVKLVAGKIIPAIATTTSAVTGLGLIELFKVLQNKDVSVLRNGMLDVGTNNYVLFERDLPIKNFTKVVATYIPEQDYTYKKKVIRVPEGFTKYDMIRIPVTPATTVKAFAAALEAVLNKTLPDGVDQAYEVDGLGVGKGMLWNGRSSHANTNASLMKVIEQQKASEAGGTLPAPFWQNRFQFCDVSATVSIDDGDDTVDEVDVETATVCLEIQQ
# [3] = target: Sialic acid-binding Ig-like lectin 9 (Homo sapiens) (UniProt Q9Y336); experiment: Hs-Siglec9 ALPHAscreen SOP 20170721; settings: 10 µM
# Sialic acid-binding Ig-like lectin 9 (Homo sapiens), sequence (Q9Y336 whole entry): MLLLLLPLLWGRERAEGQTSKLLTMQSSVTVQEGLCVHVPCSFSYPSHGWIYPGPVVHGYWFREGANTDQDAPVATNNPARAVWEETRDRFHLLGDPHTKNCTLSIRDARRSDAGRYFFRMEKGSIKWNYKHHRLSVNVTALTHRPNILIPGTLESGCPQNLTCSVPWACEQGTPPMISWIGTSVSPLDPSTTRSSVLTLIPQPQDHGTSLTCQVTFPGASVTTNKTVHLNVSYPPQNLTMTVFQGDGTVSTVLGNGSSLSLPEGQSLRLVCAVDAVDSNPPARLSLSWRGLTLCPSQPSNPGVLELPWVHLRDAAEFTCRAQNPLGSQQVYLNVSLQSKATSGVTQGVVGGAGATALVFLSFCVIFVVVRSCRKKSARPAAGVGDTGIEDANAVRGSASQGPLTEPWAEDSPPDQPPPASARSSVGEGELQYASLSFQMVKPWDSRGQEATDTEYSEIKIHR
# Trypanosoma cruzi = experiment: Trypanosoma cruzi phosphomannomutase and mannose-1-phosphate guanylyltransferase assay; assay type: functional; settings: 10 µM
# [4] = target: T2, Arginase-2, mitochondrial (Homo sapiens) (UniProt P78540); experiment: in vitro enzyme assay to detect the production of urea directly proportional to the activity of Arginase II; assay type: functional; settings: 33.3 µM; also: in the data most compounds retested in dose-response had high values
# T2 sequence (whole entry): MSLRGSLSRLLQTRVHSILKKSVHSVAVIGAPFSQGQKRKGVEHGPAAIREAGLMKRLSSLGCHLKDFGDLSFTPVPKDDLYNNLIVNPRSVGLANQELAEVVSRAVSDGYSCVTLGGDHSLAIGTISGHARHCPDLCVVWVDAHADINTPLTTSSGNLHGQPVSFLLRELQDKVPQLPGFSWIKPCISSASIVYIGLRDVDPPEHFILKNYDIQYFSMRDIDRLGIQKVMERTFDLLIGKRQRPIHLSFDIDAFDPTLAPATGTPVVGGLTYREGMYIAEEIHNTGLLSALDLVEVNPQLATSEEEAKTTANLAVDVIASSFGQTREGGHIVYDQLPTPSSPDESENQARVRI
# [5] = target: T3, Proteasome subunit beta (Trypanosoma cruzi) (UniProt O96673); experiment: Trypanosoma cruzi proteasome chymotrypsin-like activity (TcProtChymo) assay.; also: in the data most compounds retested in dose-response had high values; assay type: functional; settings: 9.37 µM
# T3 sequence (whole entry): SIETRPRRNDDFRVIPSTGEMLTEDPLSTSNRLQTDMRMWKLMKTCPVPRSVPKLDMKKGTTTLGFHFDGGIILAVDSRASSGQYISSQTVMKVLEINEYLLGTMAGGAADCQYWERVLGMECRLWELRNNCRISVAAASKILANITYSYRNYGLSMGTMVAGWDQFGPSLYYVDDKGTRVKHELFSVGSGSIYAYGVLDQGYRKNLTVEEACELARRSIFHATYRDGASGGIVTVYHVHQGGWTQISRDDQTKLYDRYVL
# Homo sapiens = organism: Homo sapiens; experiment: To identify inhibition of the IFN signalling (Jak-Stat) pathway via expression of an eGFP reporter gene under the control of an IFN-stimulated response element (ISRE) containing MxA promoter.; assay type: functional; settings: 30 µM
# [6] = target: T4, Tyrosyl-tRNA synthetase, putative (Trypanosoma cruzi (strain CL Brener)) (UniProt Q4DSP6); experiment: Trypanosoma cruzi tyrosyl tRNA synthetase (TcYRS) _High Tyrosine SOP; assay type: functional; settings: 30 µM; also: in the data most compounds retested in dose-response had high values
# T4 sequence (whole entry): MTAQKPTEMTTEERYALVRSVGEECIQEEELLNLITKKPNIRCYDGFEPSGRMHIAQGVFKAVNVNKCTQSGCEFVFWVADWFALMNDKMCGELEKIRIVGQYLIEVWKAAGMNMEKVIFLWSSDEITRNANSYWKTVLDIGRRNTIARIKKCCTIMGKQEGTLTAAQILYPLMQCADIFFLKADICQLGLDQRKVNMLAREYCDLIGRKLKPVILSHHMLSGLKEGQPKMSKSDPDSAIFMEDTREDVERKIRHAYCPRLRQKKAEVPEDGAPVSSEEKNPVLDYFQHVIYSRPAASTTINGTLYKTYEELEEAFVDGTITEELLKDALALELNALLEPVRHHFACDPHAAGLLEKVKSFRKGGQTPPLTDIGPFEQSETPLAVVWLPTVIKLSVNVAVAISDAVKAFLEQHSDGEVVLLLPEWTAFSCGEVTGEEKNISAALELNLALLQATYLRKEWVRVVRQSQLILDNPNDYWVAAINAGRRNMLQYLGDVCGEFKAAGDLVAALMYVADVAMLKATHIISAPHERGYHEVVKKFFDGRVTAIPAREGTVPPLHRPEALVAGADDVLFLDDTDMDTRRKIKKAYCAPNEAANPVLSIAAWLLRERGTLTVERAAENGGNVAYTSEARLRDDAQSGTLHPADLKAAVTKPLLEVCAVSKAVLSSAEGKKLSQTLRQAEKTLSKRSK
# [7] = target: T4, Tyrosyl-tRNA synthetase, putative (Trypanosoma cruzi (strain CL Brener)); experiment: Trypanosoma cruzi tyrosyl tRNA synthetase (TcYRS) SOP; assay type: functional; settings: 30 µM
# [8] = target: Chromo domain-containing protein 1 (Saccharomyces cerevisiae (strain ATCC 204508 / S288c) (Baker's yeast)) (UniProt P32657); experiment: ScCHD-1 Enzyme Inhibition Assay; assay type: functional; settings: 30 µM; also: in the data most compounds retested in dose-response had high values
# Chromo domain-containing protein 1 (Saccharomyces cerevisiae (strain ATCC 204508 / S288c) (Baker's yeast)), sequence (P32657 whole entry, the tested form may be a part): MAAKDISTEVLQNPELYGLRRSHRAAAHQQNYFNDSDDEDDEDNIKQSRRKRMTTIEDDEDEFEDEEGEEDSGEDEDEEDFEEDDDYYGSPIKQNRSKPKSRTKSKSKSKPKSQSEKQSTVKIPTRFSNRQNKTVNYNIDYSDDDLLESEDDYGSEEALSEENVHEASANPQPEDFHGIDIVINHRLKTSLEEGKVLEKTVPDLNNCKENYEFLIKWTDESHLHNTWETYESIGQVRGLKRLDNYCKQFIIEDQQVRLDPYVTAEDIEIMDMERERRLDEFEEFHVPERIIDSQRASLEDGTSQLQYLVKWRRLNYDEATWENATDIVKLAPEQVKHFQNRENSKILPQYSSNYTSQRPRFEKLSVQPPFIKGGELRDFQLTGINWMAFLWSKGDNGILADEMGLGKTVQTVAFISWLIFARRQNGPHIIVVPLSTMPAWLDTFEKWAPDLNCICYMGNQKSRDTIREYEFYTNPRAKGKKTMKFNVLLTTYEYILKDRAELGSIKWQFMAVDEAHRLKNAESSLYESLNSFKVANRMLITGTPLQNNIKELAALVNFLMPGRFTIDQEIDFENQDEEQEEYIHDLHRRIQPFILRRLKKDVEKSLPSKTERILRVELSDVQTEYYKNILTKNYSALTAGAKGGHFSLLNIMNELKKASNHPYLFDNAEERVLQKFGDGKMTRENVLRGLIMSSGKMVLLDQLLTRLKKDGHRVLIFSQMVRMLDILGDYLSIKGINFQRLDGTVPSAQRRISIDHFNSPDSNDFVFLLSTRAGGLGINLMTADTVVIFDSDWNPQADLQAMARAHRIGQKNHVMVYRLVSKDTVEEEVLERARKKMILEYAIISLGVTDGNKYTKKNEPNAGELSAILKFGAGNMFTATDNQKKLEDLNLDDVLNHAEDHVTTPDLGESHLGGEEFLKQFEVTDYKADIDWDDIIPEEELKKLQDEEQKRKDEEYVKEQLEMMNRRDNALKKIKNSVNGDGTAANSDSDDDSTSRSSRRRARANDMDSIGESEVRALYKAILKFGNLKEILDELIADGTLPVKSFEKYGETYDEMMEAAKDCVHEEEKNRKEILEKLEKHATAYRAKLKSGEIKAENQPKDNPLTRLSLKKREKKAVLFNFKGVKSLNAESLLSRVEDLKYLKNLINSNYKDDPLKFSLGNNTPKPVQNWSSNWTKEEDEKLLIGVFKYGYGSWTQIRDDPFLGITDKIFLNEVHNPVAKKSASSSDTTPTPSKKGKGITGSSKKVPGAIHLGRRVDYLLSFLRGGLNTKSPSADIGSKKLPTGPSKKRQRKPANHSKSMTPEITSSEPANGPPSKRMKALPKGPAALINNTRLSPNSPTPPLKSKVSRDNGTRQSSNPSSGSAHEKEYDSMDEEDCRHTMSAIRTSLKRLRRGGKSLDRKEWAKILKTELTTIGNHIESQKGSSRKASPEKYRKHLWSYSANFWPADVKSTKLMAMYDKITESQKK
Structure (SMILES),Percent Effect [1] [%],Percent Effect [2] [%],Percent Effect [3] [%],Percent Effect (Trypanosoma cruzi) [%],Percent Effect [4] [%],Percent Effect [5] [%],Percent Effect (Homo sapiens) [%],Percent Effect [6] [%],Percent Effect [7] [%],Percent Effect [8] [%]
CCN1CCN(c2ccc(CNC(=O)c3c(C)noc3C)cn2)CC1,-1.13,21.3,-5.5,3.01,2.66,23.8,1.82,1.58,15.4,-14.6
Cc1ncc2c(n1)CCN(Cc1nc3ccccc3o1)C2,-4.63,16,-1.93,0.201,-6.21,16,-5.07,7.89,25.6,-11
Cc1ccc([C@@H]2CN(C(=O)c3cccnn3)C[C@H]2NC(=O)C2CC2)cc1,-10.6,5.41,16.9,4.17,4.54,13.2,3.04,5.85,19.5,-1.62
CCN1C(=O)CCCC12CCCN(C(=O)c1cnccn1)C2 (stereo not given),-2.55,3.9,1.16,-0.75,-2.28,2.49,14.1,2.9,7.5,-6.78
Cn1ccc(CN2CCC(NC(=O)Cc3ccccc3)CC2)cc1=O,-2.78,5.13,-5.06,6.85,2.87,6.74,-7.1,7.18,13.2,-3.86
CCn1cc(CN(C)S(=O)(=O)c2cnn(CC)c2C)c(C)n1,39.4,14.7,-2.08,-0.986,3.1,15.3,39.3,2.12,10,-20.5
Cc1nn(C)c(N2CCOCC2)c1CNC1CCc2cc(F)ccc21 (stereo not given),-1.4,20.8,4.82,-2.8,11.7,7.72,0.31,6.86,18.8,-4.69
Cc1nc(C)n(CC2CCCN2Cc2cn3c(C)cccc3n2)n1 (stereo not given),-1.02,2.67,7.22,4.62,2.66,8.4,-19.9,1.58,5.13,-11.6
CNc1cccc(C2CCCN(C(C)=O)C2)n1 (stereo not given),1.36,6.67,-7.25,-6.71,3.98,14.1,17.4,1.06,5,-14.4
CCc1noc(C(C)N2CCOCC2)n1 (stereo not given),-7.21,10.7,7.7,0.602,0.887,5.85,5.17,6.84,5.13,-8.94
Fc1ccc(CN2CCCC2c2cncc(-n3ccnc3)n2)cc1 (stereo not given),-2.01,9.33,-0.339,-0.986,0.885,-1.97,3.29,4.23,12.5,-24.9
Cc1ccc(C(=O)N2CCC3(CC2)CC(N2CCCC2)C3)cc1,-4.52,11.7,1.16,-0.75,1.83,7.12,-12.1,8.7,12.5,-4.42
CC(c1nc(C2CC2)no1)N1CCN(Cc2cccc(C#N)c2)CC1 (stereo not given),-5.05,15.4,-15.7,5.35,-4.1,10.5,3.36,3.35,20.5,-0.399
CCN1C(=O)CCCC12CCCN(C(=O)c1conc1C)C2 (stereo not given),-1.85,3.9,-5.23,-3.75,-0.457,5.75,14,-4.83,-5,-2.52
O=C(NCCN1CCCCC1)c1ccoc1,-6.92,7.79,-0.674,-7.28,-2.66,4.21,14.7,-2.94,0,-4.75
O=C(NCCc1ccccc1)C1CCCN(c2ccc3nncn3n2)C1 (stereo not given),-3.44,2.7,-1.4,-8.05,1.75,17.6,-5.46,5.85,7.32,-3.81
CC(C)c1nn(C)c(N2CCOCC2)c1CNCCS(C)(=O)=O,-1.81,0,0.36,1.22,4.92,-0.427,-17,0.478,1.21,1.65
CCN(CC1CCOC1)C(=O)Nc1ccc(OC)nc1 (stereo not given),-0.796,17.9,-22.4,2.35,2.46,18.2,15.6,2.39,22.9,-7.72
CCc1n[nH]c(C2CN(C(=O)c3ncoc3C(C)C)CCO2)n1 (stereo not given),1.99,15.6,8.33,-0.746,-2.25,2.46,17.6,2.94,18.8,-8.96
CCc1nc(C2CCCN2C(=O)c2cc(C3CC3)[nH]n2)no1 (stereo not given),-3.71,5.33,-4.76,-5.02,1.77,-1.44,12.6,3.68,5.13,-6.15
Cc1ccc(NC2CCN(C(=O)c3cc(C(N)=O)cs3)CC2)nn1,-3.49,2.67,2.8,1.41,0.444,7.55,21.6,1.58,5.13,-4.07
CC1COCCN1C(=O)c1cccc(OCc2cscn2)c1 (stereo not given),-2.94,10.3,-10.6,7.98,-4.1,9.3,-21.1,5.26,20.5,-2.42
CC(C)c1nccn1-c1cccc(C2CCCN(C3CCCC3)C2)n1 (stereo not given),-2.48,6.67,3.65,0.197,0.885,15.6,2.2,6.35,17.5,-23.6
Cn1cnnc1C1CCCN(C(=O)c2cc(Cl)c3c(c2)OCO3)C1 (stereo not given),-2.96,5.33,2.45,-5.02,2.22,8.57,4.91,0.526,10.3,-5.32
CN1CCC/C1=N\S(=O)(=O)c1ccc(NC(=O)c2cccs2)cc1,0.351,15.6,-0.824,3.73,-3.48,12.5,8.73,7.84,21.2,-10.9
CS(=O)(=O)N1CCC(NC(=O)COc2ccc(Cl)c(Cl)c2)CC1,-0.592,15.6,-0.737,-2.24,-2.66,3.86,10.2,13.7,28.2,-8.55
Cc1ccc(-c2nc(CCNC(=O)CCN3CCOC3=O)co2)cc1,-3.11,5.33,5.5,-0.602,8.87,7.72,33.2,6.84,5.13,-8.83
CCNc1nc2c(s1)C(=O)CN(C(=O)NCCc1ccccc1)C2,-3.42,5.33,-0.604,-6.43,3.99,-1.95,9.15,1.58,2.56,2.08
